Measured values: PubChem BioAssay (Tox21)
Several values for one entry are separate records, joined by “and”; a condition that tells them apart may be missing. Equal values may be shown once. Records with an inconclusive call do not appear. A call without a number means that no potency is given here. The source holds several records for some structures; these can differ, active in one and inactive in another. Activity calls are given as the source filed them. The call rests on the fitted dose curve; in most records, active means well fitted activation curve with a large enough effect in the repeat runs; inconclusive means weak or mixed curves; inactive means flat fitted curve, though single readings scatter.

Assay: A CellTox Green Cytotoxicity Assay to monitor cytotoxicity in HepG2 cells - 24 hour (AID 1224878); further: nearly all actives have a fitted effect of over 45% in size
Settings: CellTox Green fluorescence; series mostly up to 76.8 µM; cytotoxicity: at the top concentration
Outline: (§1)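 HepG2 cells, 600/well, preincubated 5 h with CellTox Green dye, then exposed to Tox21 compounds in DMSO at 37 C for up to 40 h. Dead-cell DNA fluorescence read at the indicated time point.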
Potency means the concentration at half of the fitted maximal effect.

Compound	cytotoxicity	Potency
Cn1cnc([N+](=O)[O-])c1Sc1ncnc2nc[nH]c12	-15.4% [at 35.3 µM] (inactive)	
Oc1ccc(O)cc1		inactive
CC(CCC(=O)O)(c1ccc(O)cc1)c1ccc(O)cc1		inactive
COc1ccc(OC)c(C(O)CNC(=O)CN)c1 (stereo not drawn)		inactive
Nc1ccccc1N		56.2 µM (active) and inactive
c1ccc2c(c1)Oc1ccccc1S2	1.21% (inactive)	
Cc1c(OCC(F)(F)F)ccnc1CS(=O)c1nc2ccccc2[nH]1 (stereo not drawn)		inactive
CC(=O)C1(C)CC2=C(CCCC2(C)C)CC1C (stereo not drawn)		inactive
c1ccc2sc(SSN3CCOCC3)nc2c1		54.9 µM (active)
CCCCC(CC)COP(=O)(OCC(CC)CCCC)OCC(CC)CCCC (stereo not drawn)		inactive
O=C(Nc1ccc([N+](=O)[O-])cc1Cl)c1cc(Cl)ccc1O	38% [at 15.8 µM] (inactive)	5.49 µM (active)
CCCC(=O)O		inactive
CCCCc1oc2ccccc2c1C(=O)c1cc(I)c(OCCN(CC)CC)c(I)c1		39.2 µM (active)
CN(C)CCC=C1c2ccccc2CCc2ccccc21		38.9 µM (active) and 23.9 µM (active)
CC(=O)Oc1ccccc1C(=O)Nc1ncc([N+](=O)[O-])s1		inactive
O=C(c1ccccc1)c1ccccc1O	6.52% (inactive)	
Cc1ccc2c(n1)Oc1ccc(C(C)C(=O)OCC(=O)N(C)C)cc1C2 (stereo not drawn)		inactive
O=C(/C=C/C=C/c1ccc2c(c1)OCO2)N1CCCCC1	12.8% (inactive)	
O=CCc1ccccc1		inactive

Compound	cytotoxicity	Potency
CN(C)CCN(Cc1cccs1)c1ccccn1		inactive
CCCCOCCOCCOCCO		inactive
c1cc(N(CC2CO2)CC2CO2)ccc1OCC1CO1 (stereo not drawn)		inactive
CC1=CC2C3CC(C=C3C)C2C1 (stereo not drawn)		inactive and 27.5 µM (active)
OC1CCCCCCCCCCC1		49.5 µM (active) and 43.6 µM (active)
O=C(c1ccc(OCCN2CCCCC2)cc1)c1c(-c2ccc(O)cc2)sc2cc(O)ccc12		55 µM (active) and 54.9 µM (active)
C#C[C@]1(O)CC[C@H]2[C@@H]3CCC4=Cc5oncc5C[C@]4(C)[C@H]3CC[C@@]21C		inactive
OC[C@H]1O[C@@H]2O[C@H]3[C@H](O)[C@@H](O)[C@@H](O[C@H]4[C@H](O)[C@@H](O)[C@@H](O[C@H]5[C@H](O)[C@@H](O)[C@@H](O[C@H]6[C@H](O)[C@@H](O)[C@@H](O[C@H]7[C@H](O)[C@@H](O)[C@@H](O[C@H]8[C@H](O)[C@@H](O)[C@@H](O[C@H]1[C@H](O)[C@H]2O)O[C@@H]8CO)O[C@@H]7CO)O[C@@H]6CO)O[C@@H]5CO)O[C@@H]4CO)O[C@@H]3CO		inactive
COc1c(Cl)c(Cl)c(Cl)c(Cl)c1Cl		inactive
S=C(NC1CCCCC1)NC1CCCCC1		inactive
O=C1c2cccc(O)c2C(=O)c2c(O)cccc21		inactive
CC(=O)O[C@]1(C(C)=O)CC[C@H]2[C@@H]3C=C(Cl)C4=CC(=O)[C@@H]5C[C@@H]5[C@]4(C)[C@H]3CC[C@@]21C		inactive
CCC(C)c1ccccc1O (stereo not drawn)	29.2% (inactive)	
CCOCCOCCO		inactive
COc1ccccc1/C=C/C=O		inactive
O=C(Nc1ccc(Cl)cc1)Nc1ccc(Cl)c(Cl)c1		inactive
C[C@]12CC[C@H]3[C@@H](CCC4=CC(=O)CC[C@@]43C)[C@@H]1CC[C@@H]2C(=O)CO	-14.3% [at 35.3 µM] (inactive)	
CC(C)Oc1ccc2c(=O)c(-c3ccccc3)coc2c1		inactive

Assay: A CellTox Green Cytotoxicity Assay to monitor cytotoxicity in HepG2 cells - 40 hour (AID 1224879); further: nearly all actives have a fitted effect of over 40% in size
Settings: CellTox Green fluorescence; series mostly up to 76.8 µM; cytotoxicity increase: at the top concentration
Outline: as §1

Compound	Potency	cytotoxicity increase
Cn1cnc([N+](=O)[O-])c1Sc1ncnc2nc[nH]c12	54.5 µM (active) and inactive	
Oc1ccc(O)cc1	inactive	
CC(CCC(=O)O)(c1ccc(O)cc1)c1ccc(O)cc1	inactive	
COc1ccc(OC)c(C(O)CNC(=O)CN)c1 (stereo not drawn)	inactive	
Nc1ccccc1N	28.2 µM (active)	
c1ccc2c(c1)Oc1ccccc1S2		-0.156% (inactive)
Cc1c(OCC(F)(F)F)ccnc1CS(=O)c1nc2ccccc2[nH]1 (stereo not drawn)	inactive	
CC(=O)C1(C)CC2=C(CCCC2(C)C)CC1C (stereo not drawn)	inactive	
c1ccc2sc(SSN3CCOCC3)nc2c1	54.8 µM (active) and 49 µM (active)	
CCCCC(CC)COP(=O)(OCC(CC)CCCC)OCC(CC)CCCC (stereo not drawn)	inactive	
O=C(Nc1ccc([N+](=O)[O-])cc1Cl)c1cc(Cl)ccc1O	4.9 µM (active) and 2.33 µM (active)	
CCCC(=O)O	inactive	
CCCCc1oc2ccccc2c1C(=O)c1cc(I)c(OCCN(CC)CC)c(I)c1	31.1 µM (active) and 26.8 µM (active)	
CN(C)CCC=C1c2ccccc2CCc2ccccc21	55 µM (active) and 43.6 µM (active) and 26.8 µM (active)	
CC(=O)Oc1ccccc1C(=O)Nc1ncc([N+](=O)[O-])s1	11.2 µM (active)	
O=C(c1ccccc1)c1ccccc1O		1.97% (inactive)
Cc1ccc2c(n1)Oc1ccc(C(C)C(=O)OCC(=O)N(C)C)cc1C2 (stereo not drawn)		-6.18% [at 35.3 µM] (inactive)
O=CCc1ccccc1		-7.98% (inactive)

Compound	Potency	cytotoxicity increase
CN(C)CCN(Cc1cccs1)c1ccccn1	inactive	
CCCCOCCOCCOCCO	inactive	
c1cc(N(CC2CO2)CC2CO2)ccc1OCC1CO1 (stereo not drawn)		-1.66% (inactive)
CC1=CC2C3CC(C=C3C)C2C1 (stereo not drawn)	inactive and 38.9 µM (active)	
OC1CCCCCCCCCCC1	49.5 µM (active)	
O=C(c1ccc(OCCN2CCCCC2)cc1)c1c(-c2ccc(O)cc2)sc2cc(O)ccc12	49 µM (active) and 26.8 µM (active)	
C#C[C@]1(O)CC[C@H]2[C@@H]3CCC4=Cc5oncc5C[C@]4(C)[C@H]3CC[C@@]21C	inactive	
OC[C@H]1O[C@@H]2O[C@H]3[C@H](O)[C@@H](O)[C@@H](O[C@H]4[C@H](O)[C@@H](O)[C@@H](O[C@H]5[C@H](O)[C@@H](O)[C@@H](O[C@H]6[C@H](O)[C@@H](O)[C@@H](O[C@H]7[C@H](O)[C@@H](O)[C@@H](O[C@H]8[C@H](O)[C@@H](O)[C@@H](O[C@H]1[C@H](O)[C@H]2O)O[C@@H]8CO)O[C@@H]7CO)O[C@@H]6CO)O[C@@H]5CO)O[C@@H]4CO)O[C@@H]3CO	inactive	
COc1c(Cl)c(Cl)c(Cl)c(Cl)c1Cl	inactive	
S=C(NC1CCCCC1)NC1CCCCC1	inactive	
O=C1c2cccc(O)c2C(=O)c2c(O)cccc21	inactive	
CC(=O)O[C@]1(C(C)=O)CC[C@H]2[C@@H]3C=C(Cl)C4=CC(=O)[C@@H]5C[C@@H]5[C@]4(C)[C@H]3CC[C@@]21C	inactive	
CCC(C)c1ccccc1O (stereo not drawn)	48.6 µM (active)	
CCOCCOCCO	inactive	
COc1ccccc1/C=C/C=O	inactive	
C[C@]12CC[C@H]3[C@@H](CCC4=CC(=O)CC[C@@]43C)[C@@H]1CC[C@@H]2C(=O)CO		-7.57% [at 35.3 µM] (inactive)
CC(C)Oc1ccc2c(=O)c(-c3ccccc3)coc2c1	inactive	
